PubChem BioAssay AID743294 (Broad Institute, 2014)
Measured potencies and affinities stand elsewhere. The source made the active and inactive calls.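 The calls were made as follows: active = compounds lowering fluorescence whose fitted half-maximal dose is at most twice the top valid dose; inconclusive = flat fit between -70% and -30%, or poor curve fit; inactive = the rest.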

What follows are compounds tested against Caspase-8 (Homo sapiens) (UniProt Q14790) (assay: inhibitors of purified CASP8 protease – biochemical, Z-IETD-R110 fluorescence, cherry-picked samples, selectivity assay for caspase-6 inhibitor project, dose response (AID 743294)). Conditions: purified caspase-8, Z-IETD-R110 cleavage fluorescence; series mostly up to 35 µM.
Chain of Caspase-8 (Homo sapiens) (Q14790 whole entry, looked up): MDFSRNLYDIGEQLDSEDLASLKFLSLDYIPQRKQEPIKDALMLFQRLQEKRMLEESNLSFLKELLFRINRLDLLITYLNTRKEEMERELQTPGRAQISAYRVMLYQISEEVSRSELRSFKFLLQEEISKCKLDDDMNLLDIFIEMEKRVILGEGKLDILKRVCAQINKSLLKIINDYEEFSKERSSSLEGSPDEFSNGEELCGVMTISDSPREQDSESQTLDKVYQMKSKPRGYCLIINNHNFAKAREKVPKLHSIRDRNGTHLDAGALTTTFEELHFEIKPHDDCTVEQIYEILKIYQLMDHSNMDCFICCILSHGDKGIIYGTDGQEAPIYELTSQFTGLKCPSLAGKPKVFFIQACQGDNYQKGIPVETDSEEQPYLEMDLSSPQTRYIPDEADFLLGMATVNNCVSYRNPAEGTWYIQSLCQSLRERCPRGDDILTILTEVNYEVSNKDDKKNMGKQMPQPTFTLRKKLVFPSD

outcome, inactive:
Cc1ccc(S(=O)(=O)Nc2csc(C)c2C(=O)O)cc1, O=C(O)/C(=C\c1ccc(Cl)c([N+](=O)[O-])c1)c1ccc(S(=O)(=O)N2CCCC2)s1, COc1cc(NC(C)CCCNC(C)C)c2ncccc2c1OC (centres undefined), O=C(Nc1ccc2nc3n(c(=O)c2c1)CCCCC3)c1c(F)ccc([N+](=O)[O-])c1F, [O-][n+]1onc2c1CCc1c-2nn(-c2ccccc2Cl)[n+]1[O-], O=[N+]([O-])c1c(Nc2ccccn2)cc(Cl)c2nonc12, Nc1c(O)cccc1C(=O)O, O=C(O)CC(CCc1ccccc1)OC1OC(CO)C(O)C(O)C1O (centres undefined), Cc1ccc(S(=O)c2ccc([N+](=O)[O-])c3nonc23)cc1 (centres undefined), Cc1cc(C=O)c(C)n1-c1cc(C(=O)O)cc(C(=O)O)c1, O=C(O)CCc1ccc(-c2ccc(Br)cc2)n1CC(=O)O, O=c1cc2c(=O)oc3cc(O)c(O)oc3c2c(O)c1O, C/C(CC(=O)N1CCCC1)=N\NC(=O)c1cc2ccccc2cc1O, COCCn1c2nc(=O)n(-c3ccccc3)c(=O)c-2nc2ccccc21, CCCSC1=N/C(=C\c2ccc([N+](=O)[O-])o2)C(=O)S1, CNS(=O)(=O)c1cccc(C(=O)OCC(=O)N2c3ccccc3NC(=O)C2(C)C)c1, O=c1c(CO)cc(CO)cc(CO)c1O, Oc1cc2c(cc1O)[C@H]1c3ccc(O)c(O)c3OC[C@@]1(O)C2, COc1cc(NCCCCC(C)N)c2nccc(C)c2c1 (centres undefined), CCN(CC)CCCC(C)n1c2nc(=O)[nH]c(=O)c-2nc2cc(Cl)ccc21 (centres undefined), COc1ccc(C(=O)OCC(=O)Nc2ncc([N+](=O)[O-])s2)cc1OC, CCOC(=O)c1sc2nc(OCCN3CCOCC3)cc(C)c2c1N, CC(CNc1ccccc1O)C(=O)O (centres undefined), CO[C@H]1CN(C)C(=O)c2cc(NC(C)=O)ccc2OC[C@@H](C)N(C(=O)CC2CC2)C[C@H]1C, O=C(C[C@@H]1C[C@H]2c3cc(NC(=O)NC4CCCCC4)ccc3O[C@H]2[C@H](CO)O1)NCc1ccccn1, Cc1[nH]nc(S(=O)CC(=O)O)c1[N+](=O)[O-] (centres undefined), Cc1cc(C=O)c(C)n1-c1ccc(Cl)c(C(=O)O)c1, COc1ccc([N+](=O)[O-])cc1NC(=O)CCS(=O)(=O)c1ccc(Br)cc1, CCCCNC(=O)c1nc(C2CCNCC2)oc1-c1cccc(C(F)(F)F)c1, O=C(Nc1ccc(S(=O)(=O)Nc2cnc3ccccc3n2)cc1)c1ccc(Cl)c([N+](=O)[O-])c1, COc1ccc(NS(=O)(=O)c2ccc3c(c2)[C@H]2C=CC[C@H]2[C@@H](c2ccc(C(=O)O)cc2)N3)cc1, O=C(O)Cc1ccc(-n2cccc2)cc1, Cc1oc2c(cc(NS(=O)(=O)c3ccc(C(C)C)cc3)c3ccccc32)c1C(=O)O, CCOC(=O)[C@H](Cc1c[nH]c2ccccc12)NC(=O)CN=[N+]=[N-], Nc1cc(S(=O)(=O)O)cc([N+](=O)[O-])c1O, Nc1ccc(Nc2ccccc2)c(S(=O)(=O)O)c1, O=C(CCO)c1ccc(O)cc1, Cn1cnnc1SCC(=O)Nc1ncc([N+](=O)[O-])s1, O=P(c1ccccc1)(c1ccccc1)c1cc(S(=O)(=O)O)ccc1O
